Compounds with a hit are over-represented: about 15% of the library has one in this group of screens.
ELG1 repair inh = qHTS screen for small molecules that inhibit ELG1-dependent DNA repair in human embryonic kidney (HEK293T) cells expressing luciferase-tagged ELG1; HEK293T ELG1-luciferase reporter, luminescence, 16 h; DNA damage induced by 5-fluorouridine; Potency, µM (series often up to 46.1 µM), actives largely listed as inhibitors; 330,000 compounds, 2.3% hits; further: nearly all actives have a fitted effect of over 55% in size
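Luminescence from the luciferase reporter, measured 30 min after ONE-Glo reagent at room temperature, was the read-out. Beforehand, 2,000 cells per well were exposed for 16 hr at 37 °C to 5-fluorouridine together with compound or vehicle.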
12-LOX inh = Primary qHTS assay for inhibitors of human arachidonate 12S-lipoxygenase (ALOX12): Round 2. Potency, µM (titrated, usually from 108 µM), actives largely listed as inhibitors. Polyunsaturated fatty acid lipoxygenase ALOX12 (Homo sapiens), P18054. purified 12hLO, xylenol orange hydroperoxide absorbance. 580,000 compounds, 1.1% hits. AID 1671190, 2021
Target sequence (P18054 whole entry, looked up): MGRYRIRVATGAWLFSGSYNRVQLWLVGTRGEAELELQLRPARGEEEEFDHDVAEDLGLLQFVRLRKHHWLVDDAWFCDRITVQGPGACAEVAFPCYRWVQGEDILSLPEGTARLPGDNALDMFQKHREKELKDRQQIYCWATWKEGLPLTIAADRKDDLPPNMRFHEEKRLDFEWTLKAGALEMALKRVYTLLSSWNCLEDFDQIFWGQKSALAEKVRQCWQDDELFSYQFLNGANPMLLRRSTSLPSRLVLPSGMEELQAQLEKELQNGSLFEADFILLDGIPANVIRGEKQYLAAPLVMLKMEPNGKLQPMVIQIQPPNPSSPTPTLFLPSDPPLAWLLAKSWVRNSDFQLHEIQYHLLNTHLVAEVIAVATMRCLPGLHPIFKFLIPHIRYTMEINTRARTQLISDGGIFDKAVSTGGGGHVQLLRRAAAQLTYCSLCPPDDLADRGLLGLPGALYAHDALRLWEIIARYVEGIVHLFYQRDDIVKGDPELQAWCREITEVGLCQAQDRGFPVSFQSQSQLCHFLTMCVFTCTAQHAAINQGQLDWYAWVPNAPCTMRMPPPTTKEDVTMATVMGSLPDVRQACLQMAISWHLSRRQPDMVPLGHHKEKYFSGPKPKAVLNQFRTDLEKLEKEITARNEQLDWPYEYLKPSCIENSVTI
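Purified human 12hLO at 150 nM in 25 mM Hepes, 0.01% Triton X-100, pH 7.0, preincubated 15 min at room temperature with compound. Reaction started with 40 uM arachidonic acid, 30 min at room temperature. Hydroperoxide measured by Fe-xylenol orange, 573/405 nm absorbance ratio.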
TDP1 cell CPT = qHTS for Inhibitors of human tyrosyl-DNA phosphodiesterase 1 (TDP1): qHTS in cells in presence of CPT | chicken DT40 Tdp1-/-;hTDP1 cells + 20 nM CPT, ATP luminescence, 48 h | Potency, µM (series often up to 46.2 µM), usual class: inhibitors | 420,000 compounds, 12% hits; further: nearly all actives have a fitted effect of over 55% in size
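Chicken DT40 Tdp1-/- cells complemented with human TDP1, 400 cells/well, exposed to compounds plus 20 nM camptothecin for at least 48 h at 37 C; viability read as ATP content by CellTiter-Glo luminescence.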
DT40 TDP1 no CPT = qHTS for Inhibitors of human tyrosyl-DNA phosphodiesterase 1 (TDP1): qHTS in cells in absence of CPT | Potency, µM (doses to about 46.2 µM), actives largely listed as inhibitors | AID 686978, 2013 | DT40 Tdp1-/- hTDP1 cells, no CPT, ATP luminescence, 48 h | 420,000 compounds, 15% hits; further: nearly all actives have a fitted effect of over 55% in size
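Chicken DT40 Tdp1-/- cells stably complemented with human TDP1 were seeded at 400 cells/well with DMSO in place of 20 nM camptothecin. After compound pinning, cells grew at least 48 hr at 37 °C; viability read by CellTiter-Glo luminescence.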
VP16 counter = VP16 counterscreen qHTS for inhibitors of ROR gamma transcriptional activity; Drosophila S2 Gal4-VP16 UAS-luciferase, luminescence, 20 h; Potency, µM (highest dose often 53.6 µM), most hits filed as inhibitors; 310,000 compounds, 3.5% hits;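 further: Gal4-VP16 expression switched on by copper sulfate through the metallothionein promoter; nearly all actives have a fitted effect of over 50% in size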
RORgamma inh = qHTS for inhibitors of ROR gamma transcriptional activity | Nuclear receptor ROR-gamma (Mus musculus), P51450 | Drosophila S2 Gal4-RORgamma UAS-luciferase reporter, 20 h | Potency, µM (top dose mostly 53.6 µM), most hits filed as inhibitors | 310,000 compounds, 5.4% hits; further: nearly all actives have a fitted effect of over 60% in size
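Using a luciferase readout, inhibitors were identified by reduced reporter activity in Drosophila cells coexpressing a copper-inducible Gal4–ROR gamma fusion and UAS-driven Photinus luciferase, incubated 20 hr after 700 uM copper sulfate.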
Hits are given with their value; . = inactive; ? = inconclusive; / = no result shown; [ ] = another dose, or the depositor's remark. The call rests on the fitted dose curve; in most records, active means well fitted curve in the direction sought with a large enough effect; inconclusive means small, poorly fitted or top-dose-only effect, or another doubt; inactive means no such curve, though single readings can be large; an effect the other way counts as inactive or inconclusive.

SMILES	ELG1 repair inh	12-LOX inh	TDP1 cell CPT	DT40 TDP1 no CPT	VP16 counter	RORgamma inh
Cc1ccc(C2Cn3nnc(-c4noc(Cc5ccc(F)cc5)n4)c3CO2)cc1 (stereo not given)	/	.	/	/	/	/
CN(C)Cc1nnc(C2CC(NC(=O)c3ccc4c(c3)CCCO4)C2)n1C (stereo not given)	/	.	/	/	/	/
CCN(CC(=O)Nc1ccccc1C(F)(F)F)C(=O)Cc1ccc2c(c1)CCC2	.	.	.	?	/	/
COCCn1c(=O)c(-c2cn(C)c3ccccc23)nc2cncnc21	/	.	.	.	.	.
O=C1CC(c2cccc([N+](=O)[O-])c2)c2cc3c(cc2N1)CCC3 (stereo not given)	16µM	.	18µM	26µM	?	.
CC(=O)c1ccc(NC(=O)c2ccc3c(c2)N(Cc2cccc(Cl)c2)C(=O)c2ccccc2S3=O)cc1 (stereo not given)	/	.	?	?	/	/
COC(=O)c1ccc(C2Nc3cccc4cccc(c34)N2)cc1	.	?	8.2µM	9.2µM	.	.
O=C(CCc1ncc(-c2c(F)cccc2F)o1)N1CCN(S(=O)(=O)c2ccccc2Cl)CC1	/	.	/	/	/	/
Cc1cccc(N2CCN(C(=O)CNC(=O)C3CCCCC3)CC2)c1C	?	.	18.4µM	?	/	/
Cc1ccc(CC(=O)Nc2c(C(=O)N3CCN(c4ccccc4F)CC3)oc3ccccc23)cc1	/	.	?	18.4µM	/	/
CCc1nc(Nc2cccc(O)c2)c2oc3ccccc3c2n1	?	/	?	26µM	?	?
O=C(c1cc(C2CC2)nc2onc(C3CCCN3)c12)N1CCOCC1 (stereo not given)	/	.[6.33 µM]	/	/	/	/
COc1ccc2nc(C)cc(Nc3ccc(C(=O)O)cc3)c2c1	.	.	.	.	.	.
CCOc1cc(N2CCOCC2)c(OCC)cc1NC(=O)c1ccc(OC(C)C)cc1	?	.	?	20.6µM	.	.
CCc1ccc(-c2noc(CCC(=O)Nc3nc4ccccc4n3CC)n2)cc1	/	.	/	/	/	/
Cc1cccc2c1ccn2CCC(=O)Nc1nnc(C(C)C)s1	/	.	/	/	/	/
CC(C)(C)C1CCC(=O)N(CCC#N)CC1 (stereo not given)	.	.	.	.	.	.
CCc1ccc2oc(=O)cc(CN3CCN(c4ccc(F)cc4)CC3)c2c1	?	?	?	16.4µM	.	.
Cc1c(Cl)ccc2sc(NC(=O)c3ccc(S(=O)(=O)N4CCCc5ccccc54)cc3)nc12	/	?	?	18.4µM	/	/
Cc1c2c(cc3c1[nH]c1ccccc13)C=NCC2	/	.	?	23µM	/	/
COc1cccc(CN(C(=O)Cc2c[nH]c3ccccc23)C(C(=O)NC2CCCCC2)c2cccs2)c1 (stereo not given)	18µM	.	.	.	.	.
COc1ccc(OCCCOc2ccc(Cl)cc2/C=N/NC(N)=O)cc1	/	.	/	/	/	/
CCNc1nc(N2CCCC2)nc(N2CCCC2)n1	.	.	?	?	.	.
COc1ccc(C(=O)C2CCN(C(=O)/C=C/c3cccc(C(F)(F)F)c3)CC2)cc1	/	.	/	/	/	/
O=C(CCC[C@@H]1[C@H]2CCCN3CCC[C@@H](CN1C(=O)c1ccccc1)[C@@H]23)Nc1ccc(F)cc1F	/	.	/	/	/	/
SMILES	ELG1 repair inh	12-LOX inh	TDP1 cell CPT	DT40 TDP1 no CPT	VP16 counter	RORgamma inh
CCOc1ccc(C(=O)N/N=C/c2cc(Cl)ccc2[N+](=O)[O-])cc1	.	.	.	.	5.6µM	?
COC(=O)c1cn(N(C)c2ncc(C(F)(F)F)cc2Cl)c(=O)c2ccccc12	.	.	?	?	.	.
COc1ccc(CC(=O)NNC(=S)NC(=O)c2cc(OC)c(OC)c(OC)c2)cc1	/	?	9.2µM	7.3µM	/	/
COc1ccc(-c2noc(-c3cccn3CC(=O)Nc3cccc(F)c3)n2)cc1F	/	.	/	/	/	/
CCN1C(=O)[C@H]2[C@H]3CN=C(SCC4CC4)N3[C@@](Cc3ccccc3)(C(=O)OC)[C@H]2C1=O	.	?	.	?	/	/
COc1ccc(Cc2nnc(SCC(=O)Nc3ccc(F)c(F)c3)n2C)cc1	/	.	/	/	/	/
CCN(CC)[C@H]1[C@@H]2OC[C@@H](O2)[C@@H](NCC2CCCCC2)[C@@H]1O	/	.	/	/	/	/
CCC(CC)C(=O)Nc1ccc2nc(SCC(=O)N3CCCC3)sc2c1	/	.	?	21µM	/	/
Cc1nc2ccccc2n1/N=C/c1ccc([N+](=O)[O-])s1	?	.	3.7µM	5.2µM	6.3µM	.
O=C(Nc1ccnn1C1CCN(Cc2nccs2)CC1)c1ccc2c(c1)OCO2	/	.	/	/	/	/
ClCCn1cnc2c(SCc3ccccc3)ncnc21	/	.	?	1.8µM	/	/
CC(c1ccc(Cl)cc1)N(C)Cc1nc2ccccc2o1 (stereo not given)	/	.	/	/	/	/
CC(C)C[C@H](NC(=O)[C@H](Cc1ccccc1)NC(=O)c1cnccn1)B(O)O	/	.	0.0042µM	0.0075µM	/	/
CCc1ccccc1OCC(=O)Nc1nc(-c2cccnc2)cs1	.	.	3.26µM	3.26µM	11.2µM	3.16µM
Cc1cnc(CC2CCN(C(=O)N(C)C)C2)n1Cc1ccccc1 (stereo not given)	/	.	/	/	/	/
COc1ccc(/C=C/CN2CCN(Cc3ccccc3)CC(O)C2)cc1 (stereo not given)	/	.	/	/	/	/
COc1ccc2[nH]c(C)c(CCN(Cc3cccs3)C(=S)Nc3ccc(F)cc3)c2c1	.	/	?	?	.	.
CN(C)CCOC1(Cc2ccc(F)cc2)CCC(C(C)(C)C)CC1 (stereo not given)	/	.	?	18µM	/	/
O=C(NCc1cn(-c2ccccc2)nc1-c1ccccc1)c1ccc([N+](=O)[O-])cc1	?	.	?	?	7.1µM	?
CN(CCC#N)C(=O)COC(=O)c1c2c(nc3ccccc13)/C(=C\c1ccco1)CC2	/	.	21µM	13µM	/	/
CCOc1ccc(CCNC(=O)c2cccc(-n3c(C)nc4cccnc43)c2C)cc1	/	.	21µM	15µM	/	/
CCOCCn1c(NCCOC)nc2c1c(=O)[nH]c(=O)n2C	/	.	/	/	/	/
COc1ccc(NC(=O)C(c2ccc(C)cc2)N(C)C(=O)Cc2cccs2)cc1 (stereo not given)	.	.	?	?	.	.
N#C/C(=C\Nc1ccc2c(c1)OCCO2)c1nc2ccccc2[nH]1	?	.	?	21µM	5µM	3.2µM
CC(=O)Nc1ccc(NC(=O)C2(C)Cc3c(-c4ccccc4)ccnc3O2)cc1 (stereo not given)	/	.	?	.	/	/

Bioassay records from PubChem.
